In the library only some 12% were active in any assay of this set; here they are far more common.
HP1b binding inh: HP1-beta chromodomain-methylated histone interaction inhibition; P83916; AlphaScreen HP1-beta / biotin-H3K9me3 peptide binding; Potency, µM (top dose mostly 114 µM), hits mostly inhibitors; 390,000 tested, 0.56% active; note: nearly all actives have a fitted effect of over 70% in size
Target sequence (P83916 whole entry, looked up): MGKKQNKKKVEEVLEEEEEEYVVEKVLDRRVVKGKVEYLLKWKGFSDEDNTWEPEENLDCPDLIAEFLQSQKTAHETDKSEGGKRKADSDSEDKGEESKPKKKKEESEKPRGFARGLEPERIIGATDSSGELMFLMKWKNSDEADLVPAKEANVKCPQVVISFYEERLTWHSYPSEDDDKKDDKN
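HP1-beta protein (50 nM final) preincubated 30 min at room temperature with biotinylated H3(1-18)K9me3 peptide (50 nM) in PBS pH 7.4, 0.01% Tween-20, then compound added for 30 min. AlphaScreen streptavidin donor/nickel chelate acceptor beads (10 ug/mL final), 30 min dark, luminescence read.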
BAZ2B inh: blocks human BAZ2B | Q9UIF8 | AlphaScreen BAZ2B-H3K14Ac peptide displacement | Potency, µM (highest dose often 114 µM), usual class: inhibitors | 360,000 tested, 4.4% active; note: nearly all actives have a fitted effect of over 60% in size
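Multi-concentration screen (max 110 uM) measuring displacement of acetylated histone H3 peptide from BAZ2B by AlphaScreen, using 50 nM protein, 50 nM peptide and 10 ug/mL streptavidin donor plus Ni-chelate acceptor beads.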
JMJD2A Tudor: inhibitors of human JMJD2A Tudor domain; O75164; AlphaScreen JMJD2A-Tudor / H3K4me3 peptide binding; Potency, µM (doses to about 114 µM), usual class: inhibitors; 390,000 tested, 4.4% active; AID 504339; note: nearly all actives have a fitted effect of over 50% in size
PLK1 PBD inh: blocks phosphopeptide binding to human PLK1 polo-box domain. AID 720504. Plk1 PBD binding of FITC phosphopeptide, fluorescence polarization. Potency, µM, hits mostly inhibitors. 360,000 tested, 2.8% active; note: series mostly up to about 57 µM; nearly all actives have a fitted effect of over 65% in size
PI5P4Ka inh: inhibitors of human PI5P4K alpha. P48426. 330,000 tested, 1.2% active. max response, %. PI5P4Kalpha enzyme, ADP-Glo luminescence, 60 min; stronger effect = lower value; active = max response of -50% or lower; inconclusive = between -30% and -50%; inactive = -30% or higher; note: value at the top dose of about 77 µM
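Controls without substrate or without enzyme flank wells where PI5P4Kalpha converts substrate using 5 microM ATP (final). Incubation lasts 60 minutes at room temperature; ADP formed is read by ADP-Glo luminescence.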
G9a inh: G9a (human) methyltransferase inhibition. G9a H3K9 monomethylation, AlphaScreen, 2 h. Potency, µM (doses to about 102 µM), most hits filed as inhibitors. 350,000 tested, 8.8% active; note: nearly all actives have a fitted effect of over 75% in size
Target sequence (Q96KQ7 913-1193 limits assumed): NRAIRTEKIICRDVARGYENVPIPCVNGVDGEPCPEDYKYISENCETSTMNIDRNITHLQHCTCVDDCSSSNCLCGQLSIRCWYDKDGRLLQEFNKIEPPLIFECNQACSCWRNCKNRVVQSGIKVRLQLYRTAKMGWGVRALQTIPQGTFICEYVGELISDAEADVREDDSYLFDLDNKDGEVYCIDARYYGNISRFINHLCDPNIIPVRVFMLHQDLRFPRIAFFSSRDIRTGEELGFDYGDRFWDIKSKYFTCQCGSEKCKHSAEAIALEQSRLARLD
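Enzyme 20 nM + cpd, 15 min RT; add b-H3K9 pep 500 nM / SAM 20 uM; 2 h RT; anti-H3K9me1 Ab 0.5 ug/mL + SA donor / anti-rabbit acceptor beads 20 ug/mL each, 10 min; AlphaScreen read.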
Large screens that a line does not name were inactive; ! = not active in a repeat. Unless noted, calls come from the whole dose curve; as a rule, active = well fitted curve in the direction sought with a large enough effect; inconclusive = small, poorly fitted or top-dose-only effect, or another doubt; inactive = no such curve, though single readings can be large; an effect the other way counts as inactive or inconclusive.

O=CNc1c(Br)cc2c(c1Br)Cc1cc(Br)ccc1-2	none (no result: BAZ2B inh, G9a inh)
COc1ccc(OC)c(NC(=S)N(CCc2c(C)[nH]c3ccc(C)cc23)Cc2cccs2)c1	BAZ2B inh inconclusive, JMJD2A Tudor inconclusive, G9a inh 45µM
COc1ccc(N2CC(O)=C(c3nc(-c4ccc(F)cc4)cs3)C2=N)cc1Cl	JMJD2A Tudor 40µM
CCc1c(-c2ccccc2)nc2ccccc2c1C(=O)NCCc1ccccc1	none (no result: PLK1 PBD inh, PI5P4Ka inh)
O=C(CNC(=O)c1ccc(Br)o1)NCC(=O)OCc1ccccc1	none
O=C(Nc1ccccc1C(=O)NC1CC1)c1ccccc1F	none (no result: BAZ2B inh, G9a inh)
CCSc1ccc(-c2ccco2)nn1	G9a inh 17.8µM
Cc1nn(-c2ccccc2)c(C)c1C1C(C#N)=C(N)Oc2n[nH]c(C)c21 (stereo not drawn)	G9a inh inconclusive
C=C1CCC[C@]2(C)C[C@H]3OC(=O)C(CNCC(OC)OC)[C@H]3CC12 (stereo partly drawn)	G9a inh 79µM
O=C(c1ccc(Cl)cc1)[C@@H]1[C@@H]2C(=O)N(c3ccccc3)C(=O)[C@@H]2C2c3ccccc3C=NN21 (stereo partly drawn)	G9a inh 20µM
Cc1ccc(S(=O)(=O)NC2=C(N3CCN(c4ccccc4F)CC3)C(=O)c3ccccc3C2=O)cc1	HP1b binding inh 14.1µM!, BAZ2B inh 10µM, JMJD2A Tudor 8.91µM
Cn1ncc(Cl)c1C(=O)Nc1cccc(Cl)c1	JMJD2A Tudor 89.1µM, PLK1 PBD inh 23.8µM, G9a inh 2.82µM
Cc1c(C(=O)NCc2ccccc2Cl)sc2nc[nH]c(=O)c12	none (no result: PLK1 PBD inh, PI5P4Ka inh)
CN(C)CCCN(C(=O)c1ccc2ccccc2c1)c1nc2cc3c(cc2s1)OCO3	BAZ2B inh inconclusive, JMJD2A Tudor inconclusive, G9a inh inconclusive
CCOC(=O)c1c(-c2ccccc2)csc1NC(=O)C(C)NCc1ccco1 (stereo not drawn)	HP1b binding inh 28µM, BAZ2B inh 50µM, JMJD2A Tudor inconclusive, G9a inh 25µM
Cc1ccc(S(=O)(=O)NC2=C(N3CCN(Cc4ccccc4)CC3)C(=O)c3ccccc3C2=O)cc1	HP1b binding inh 8.91µM, BAZ2B inh 7.94µM, JMJD2A Tudor 7.08µM, G9a inh 7.08µM
O=C(CSc1c2c(nc3ccccc13)CCCC2)NCc1ccco1	G9a inh inconclusive
NC(=S)NNC(=O)c1cccc(Cl)c1	G9a inh 70.8µM
CC(=O)c1ccc(S(=O)(=O)N2CCN(C(=O)CN3C(=O)NC4(CCCC4)C3=O)CC2)cc1	none
O=C1CSC(c2cccc([N+](=O)[O-])c2)N1CCN1CCCCC1 (stereo not drawn)	none
COc1ccc(C(=O)NCc2nnc(SCC(=O)c3ccccc3)n2C)cc1OC	G9a inh 56µM
COc1ccc(N2CC(O)=C(c3nc(-c4ccc(F)cc4)cs3)C2=N)cc1OC	none
COc1ccc(C(=O)c2cn(CC(=O)Nc3ccc4c(c3)OCO4)c3ccc(OC)cc3c2=O)cc1	G9a inh inconclusive (no result: PLK1 PBD inh, PI5P4Ka inh)
Cc1ccc(N2CC(NC(=O)c3cccs3)CC2=O)cc1C (stereo not drawn)	G9a inh inconclusive (no result: PLK1 PBD inh, PI5P4Ka inh)
Cc1nnsc1C(=O)Oc1ccc(C#N)cc1	BAZ2B inh inconclusive, JMJD2A Tudor 89.1µM, G9a inh 15.8µM (no result: PLK1 PBD inh, PI5P4Ka inh)
Cc1ccccc1N1CCN(C(=O)c2ccccc2NC(=O)c2ccccc2C(=O)O)CC1	HP1b binding inh inconclusive, PLK1 PBD inh 30µM
COc1ccc(/C(C)=N/Nc2nc(C)cc(-c3ccccc3)n2)cc1	none (no result: BAZ2B inh, G9a inh)
CC1=C([N+](=O)[O-])C(c2ccccc2)C2=C(N1)c1ccccc1C2=O (stereo not drawn)	HP1b binding inh inconclusive, BAZ2B inh 35µM, JMJD2A Tudor 25µM, G9a inh 10µM
COc1cccc(N2C(=O)[C@H]3C(C(=O)c4cnccn4)=NN[C@H]3C2=O)c1	BAZ2B inh 50µM, JMJD2A Tudor 50µM, G9a inh inconclusive
CC(C)(OC(=O)c1ccc(C#N)cc1)c1cc2ccccc2c(=O)o1	none
CC(=O)c1ccc(N2CCN(c3ncnc4c3cnn4-c3cc(Cl)ccc3C)CC2)cc1	none (no result: PLK1 PBD inh, PI5P4Ka inh)
Cn1cnc2c(cnn2C)c1=O	none (no result: BAZ2B inh, G9a inh)
Cc1nc2ccccc2c(=O)n1/N=C/c1ccc2ccccc2c1O	BAZ2B inh inconclusive, JMJD2A Tudor inconclusive, G9a inh 28.2µM
COCCN(C(=O)CSc1nnc(-c2ccc(Cl)cc2)o1)c1c(N)n(CC(C)C)c(=O)[nH]c1=O	none
Cc1ccccc1OCCn1c(=N)n(C(C)C)c2ccccc21	none (no result: PLK1 PBD inh, PI5P4Ka inh)
C#CCOCCOCCOCCNc1nc(N2CCN(C(=O)Cn3cc(CCCN=C(N)N)nn3)CC2)nc(N2CCN(C(=O)[C@H](C)n3cc(CCCN=C(N)N)nn3)CC2)n1	BAZ2B inh inconclusive, G9a inh 56µM
C[C@H]1c2cccc(O)c2C(O)=C2C(=O)[C@]3(O)C(O)=C(C(N)=O)C(=O)[C@@H](N(C)C)[C@@H]3[C@@H](O)[C@@H]21	BAZ2B inh 8.9µM, JMJD2A Tudor 13µM, G9a inh 2.7µM!
CC(C)(C)C1CCC2(CC1)NC(=S)N(c1ccccc1)N2 (stereo not drawn)	G9a inh 7.9µM
Clc1ccc(-c2nnc(-c3cccnc3)o2)cc1	none
Cc1cc(N2CCN(C)CC2)nc2ccc(NC(=S)N3CCN(c4ccc(F)cc4)CC3)cc12	none
Cc1ccc(-n2c(O)c(/C=N/n3cnnc3)c3ccccc3c2=O)cc1	BAZ2B inh 50µM, JMJD2A Tudor 56µM, PLK1 PBD inh inconclusive, G9a inh inconclusive (no result: PI5P4Ka inh)
O=C(O)Cc1sc(Nc2ccc(F)cc2)nc1-c1cccs1	HP1b binding inh inconclusive, BAZ2B inh inconclusive, JMJD2A Tudor inconclusive, PLK1 PBD inh inconclusive, G9a inh 8.9µM
NC(=O)C1CCN(C2=C(NS(=O)(=O)c3ccc(Cl)cc3)C(=O)c3ccccc3C2=O)CC1	BAZ2B inh 35µM, JMJD2A Tudor inconclusive, G9a inh 25µM
